Test results from ChEMBL document CHEMBL1201862, “PubChem BioAssay data set” (2004).
The campaign covered roughly 57,000 […]. About 3,200 (5.6%) were called active. No stated cut-off is given here; in the data, active = GI50 up to about 1.1 µM and inactive = higher. Not all results are given here. Potency and affinity values are given separately.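 Growth conditions: 96-well plates. Treatment: test compound, 48 hours, 5 concentrations. Analysis: linear interpolation between bracketing concentrations; unreached endpoints set to highest concentration. GI50 = concentration required for 50% inhibition of growth.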

Test system: SF-268
Assay: NCI tumour cell line growth inhibition, 48 h

| Substance | GI50 |
| --- | --- |
| [Bis(aminomethyl)ethylmethylsilane]tetrachloroplatinum(IV), CHEMBL2146192 | 2.43 µM |
| [Bis(aminomethyl)tetramethylenesilane]tetrachloropaltinum(IV), CHEMBL2146189 | 3.52 µM |
| [Bis(aminomethyl)dimethylsilane]tetrachloroplatinum(IV), CHEMBL2146190 | 2.74 µM |
| [Bis(aminomethyl)diethylsilane]tetrachloroplatinum(IV), CHEMBL2146203 | 1.57 µM |
| [Bis(aminomethyl)tetramethylenesilane]dichloropaltinum(II), CHEMBL2146205 | 21.8 µM |
| [Bis(aminomethyl)dimethylsilane]dichloroplatinum (II), CHEMBL2146201 | 8.81 µM |
| cis-Bis[[(trimethylsilyl)methyl]amino]tetrachloroplatinum(IV), CHEMBL2146191 | 13.6 µM |
| mu-(1,7-nanodiamine-N,N')bis-(cis-aminedichloroplatimum (II)), CHEMBL2146215 | 8.97 µM |
| CISPLATIN, CHEMBL11359 | 0.745 µM |
| [Bis(aminomethyl)pentamethylenesilane]dichloropaltinum(II), CHEMBL2146202 | 3.46 µM |
| [Bis(aminomethyl)pentamethylenesilane]tetrachloropaltinum(IV), CHEMBL2146204 | 3.59 µM |
